Assay outcomes: PubChem BioAssay, Broad Institute
Only a selection was taken, and hits are over-represented in it overall.
Tg IFNy HTS = T. gondii growth inhibition with IFN-gamma, primary screen, cell-based; 3.8% of 69,000 active; activity change, negative = inhibition, % (no concentration beside the values); Toxoplasma gondii growth in IFN-gamma-treated host cells; stronger effect = lower value; in the data active means activity change below about -70%, passing the limit was not always enough;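 further: host cells are HeLa cells infected with Toxoplasma gondii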
A number is an active result; – = inactive; ! = not active in a repeat.

SMILES	Tg IFNy HTS
CN(C)S(=O)(=O)c1ccc2c(c1)cc(C(=O)NC1CCCC1)n2Cc1ccncc1	–
O=S(=O)(NCCc1csc(-c2ccc(Cl)cc2)n1)c1ccc(F)cc1F	–
Cc1cccc(N2C(=O)c3cccc4c(N5CCNCC5)ccc(c34)C2=O)c1	–
CCN1c2cc(C)ccc2-n2cccc2C12CCN(S(=O)(=O)c1ccc(C)c(C)c1)CC2	-112
Cc1cnc(N2CCC3C2CCC(=O)N3Cc2csc(C)n2)nc1 (centres undefined)	–
Cc1nonc1CN(C)Cc1cc(Cl)c2c(c1)OCCCO2	–
COc1ccccc1CNC(=O)Cn1nc(C)c2sc(-c3ccccc3)nc2c1=O	–
COc1cccc(CN2CC[C@]3(CCC[C@@H](CN4CCCC4=O)O3)C2)c1	–
COc1cccc(-c2nc(Cn3nnc(C(=O)Nc4ccccc4C)c3C)c(C)o2)c1OC	–
Cc1cnn(Cc2nc(-c3ccc(NC(=O)COc4ccccc4)cc3)oc2C)c1	–
Cc1ccccc1C(=O)NCCc1sc(-c2ccc(Cl)cc2)nc1C	–
Cc1cccc(-c2nc(Cn3nnc(-c4nc(-c5ccc(C(F)(F)F)cc5)no4)c3C)c(C)o2)c1	–
CCS(=O)(=O)CCCCC1N=NC(NC(=O)Nc2cccc(C(F)(F)F)c2)S1 (centres undefined)	–
Cn1cc(N)cc1C(=O)N1CCC(c2cc(Cc3ccccc3)[nH]n2)CC1	–
CN1C(=O)c2cc(NC(=O)Cc3cccs3)ccc2OC[C@@H]2O[C@H](CC(=O)NCC3CCCCC3)CC[C@H]21	–
COc1ccc(SCC(O)CNCc2ccc(Cl)cc2)cc1 (centres undefined)	-79.9
Cc1ccc(C(=O)N2CCC3(CCC3NC(=O)c3ccn(C)c3)CC2)o1 (centres undefined)	–
COc1ccc(C(=O)c2sc3nc(C)cc(C(F)(F)F)c3c2N)cc1OC	–
CN(C)c1ccc(C(=O)NCc2cccnc2)cc1	–
CCN(CC)CCNC(=O)c1ccccc1I	–
Cc1cccc(C(=O)Nc2ccc(-c3nc(Cn4cc(C)cn4)c(C)o3)cc2)c1	-87.1
Cc1cccc(Nc2nc(C(=O)NCc3ccc(C)o3)nc3ccccc23)c1	–
COc1ccc(C(=O)NCCc2sc(-c3ccc(F)cc3)nc2C)c(OC)c1	-87
CC(=O)NCCc1csc(C2CCCN(C(=O)/C=C/c3ccccc3)C2)n1 (centres undefined)	–
CCc1nc(CN(C)Cc2cccc(C(=O)Nc3nccn3C)c2)no1	–
SMILES	Tg IFNy HTS
Cc1cc2c(cc1-c1c(-c3ccccc3)ncn1CCS(C)(=O)=O)OCO2	–
Cc1cc(C)n(-c2nc3ccccc3s2)n1	–
O=S(=O)(c1ccccc1)N1CCN(CC(O)COc2ccc3ccccc3c2)CC1 (centres undefined)	-82.7
CC(=O)c1ccccc1-c1ccccc1C(=O)NC(C)C	–
CCCCN(CCCC)CCNC(=O)C1=C(C)C(=O)OC12CCN(CC)CC2	–
CC(=O)N1CCC(C(=O)NCc2ccccc2)(N(Cc2ccccc2C)C(=O)c2ccc(C)cc2)CC1	–
COCCO[C@@H]1CCN(c2cc(OC)ncn2)[C@H]1Cc1cnn(C)c1	–
COC(=O)c1ccc(CN2CCC3(CC2)C(=O)N(CCc2ccccc2)C(=O)N3C)cc1	–
Cc1ccc(CN2CCN(Cc3cnc(N4CCCC4)s3)CC2=O)cc1	–
Cc1ccc(C(=O)Nc2ccc(-c3nc(Cn4cc(C)cn4)c(C)o3)cc2)cc1	–
COC(=O)[C@H]1[C@H]2C[C@@H]3c4[nH]c5ccccc5c4CCN3C[C@H]2C[C@@H](OC(=O)c2cc(OC)c(OC)c(OC)c2)[C@@H]1OC	–
CCc1ccc(C(C(=O)NC2CCCC2)N(Cc2cccs2)C(=O)c2ccco2)cc1 (centres undefined)	–
CCCCN(C)C(=O)c1ccc2ccc(N3CCN(CC4CC4)CC3)n2c1	–
Cc1nn(C)c(C)c1-c1cc(C(=O)N2CCC(O)(CN(C)C)C2)n(C)n1 (centres undefined)	–
FC(F)(F)c1ccc(Cn2cnc(-c3ccccc3)c2C2CC2)cn1	–
CCc1nc(OCC(=O)Nc2ccc(C(C)C)cc2)c2ccccc2n1	–
CCOc1ccc(-c2nc3c(s2)CN(S(=O)(=O)c2ccccc2C)CC3)cc1	-94
Cc1oc(-c2ccccc2)nc1CNS(=O)(=O)c1ccc(F)cc1	–
COCC1CN(C(=O)c2cccn2C)Cc2cnn(C)c21 (centres undefined)	–
Cc1nc(-c2cccc(F)c2)sc1CCNS(=O)(=O)c1ccc(F)cc1F	–
CC(C)CN1C[C@@H]2[C@@H](C1)C(=O)NC21CCN(C(=O)Nc2ccc(Cl)cc2)CC1	-109
CCCN1C(=O)CCc2cc(NC(=O)c3ccn(CC)n3)ccc21	–
Cc1cccc(NC(=O)c2nnn(Cc3nc(-c4ccc(Cl)cc4)oc3C)c2C)c1C	–
CC(C)CC(=O)N1CCC2(COCc3cnc(NCc4ccco4)nc32)C1 (centres undefined)	–
O=C(NCCc1csc(-c2ccccc2)n1)c1ccc(Cl)cc1	–
SMILES	Tg IFNy HTS
COCCNC(=O)c1nc(Nc2ccc(F)cc2)c2ccccc2n1	–
O=C(OCc1ccc(C(F)(F)F)cc1)c1cc(Cl)cc(Cl)c1	–
CC(C)(C)c1nc(SCc2nc(-c3cccc(-n4cccc4)c3)no2)n[nH]1	-81
Fc1ccccc1CNc1nc(-c2nnc(-c3ccccc3)o2)nc2ccccc12	-76
CCc1nc(C)c(C(=O)N2CCOC(c3ccc(Cl)c(Cl)c3)C2)o1 (centres undefined)	–
CC1CCN(S(=O)(=O)c2ccc3c(ccc(=O)n3CC(=O)Nc3cccc(F)c3)c2)CC1	-81
CC(c1cc2ccccc2s1)N(O)C(N)=O (centres undefined)	–
Cc1ccc(NC(=O)CN2C(=O)CCc3cc(S(=O)(=O)N4CCCC4)ccc32)cc1C	–
Cc1cc(C)n(Cc2nc(-c3ccc(NC(=O)Cc4cccc(F)c4)cc3)oc2C)n1	–
Cc1cc(C(=O)Nc2ccc3c(c2)C(=O)N(C)[C@H]2CC[C@H](CC(=O)NCc4ccc(-c5ccccc5)cc4)O[C@@H]2CO3)no1	–
O=C1CCc2cc(S(=O)(=O)N3CCCc4ccccc43)cc3c2N1CCC3	–
CCc1ccccc1OC[C@@H](O)CN[C@H]1CCCc2ccccc21	-80.5!
CCOc1cccc(-c2ccc(C(N)=O)cn2)c1	–
COc1ccc(S(=O)(=O)N2CCC3(CC2)Nc2cc(C)ccc2-n2cccc23)cc1Cl	–
CCOc1ccc(-c2cc3c(=O)n(Cc4nc(-c5ccccc5)oc4C)ccn3n2)cc1	–
CC1=C(C(=O)Nc2ccc(C)cc2C)C2(CCN(S(C)(=O)=O)CC2)OC1=O	–
CCCCCCCCCc1nc2c(=O)[nH]c3ccccc3c2o1	–
Cc1nc(N2CCCC2)nc2c1CCN(Cc1ccco1)CC2	–
Cc1nc(C)c(C(=O)N2CCC(C(=O)N3CCCCCC3)C2)o1 (centres undefined)	–
OC(CNCc1cc2ccccc2s1)C(F)(F)F (centres undefined)	-86.0
Cc1ccccc1N1CCN(C(=O)c2csc(-c3ccc(N4CCCC4)nc3)n2)CC1	–
COc1ccc(-c2ccccc2[C@@H]2[C@@H](C#N)N(C(=O)NC(C)C)[C@H]2CO)cc1	–
CCc1ccc2oc(=O)cc(CN3CCN(Cc4nc(-c5ccccc5OC)oc4C)CC3)c2c1	–
O=C(Nc1ccc(-c2nc(-c3ccccc3)co2)cc1)Nc1cccc(C(F)(F)F)c1	–
CC(C)n1c(C(=O)Nc2cccc(F)c2)nc2c1CCN(Cc1ccccc1)C2	–
